KDM5B inhibitor – blocks human KDM5B histone demethylase activity. Q9UGL1. KDM5B demethylase, FDH-coupled NADH fluorescence (FDH is formaldehyde dehydrogenase). Potency, µM (top dose mostly 57.7 µM), usual class: inhibitors. hit rate 2.6% among 220,000. AID 1347165; active means well fitted inhibition curve with a large enough effect; further: 0% is about no effect; nearly all actives have a fitted effect of over 70% in size
Target sequence (Q9UGL1 whole entry, looked up): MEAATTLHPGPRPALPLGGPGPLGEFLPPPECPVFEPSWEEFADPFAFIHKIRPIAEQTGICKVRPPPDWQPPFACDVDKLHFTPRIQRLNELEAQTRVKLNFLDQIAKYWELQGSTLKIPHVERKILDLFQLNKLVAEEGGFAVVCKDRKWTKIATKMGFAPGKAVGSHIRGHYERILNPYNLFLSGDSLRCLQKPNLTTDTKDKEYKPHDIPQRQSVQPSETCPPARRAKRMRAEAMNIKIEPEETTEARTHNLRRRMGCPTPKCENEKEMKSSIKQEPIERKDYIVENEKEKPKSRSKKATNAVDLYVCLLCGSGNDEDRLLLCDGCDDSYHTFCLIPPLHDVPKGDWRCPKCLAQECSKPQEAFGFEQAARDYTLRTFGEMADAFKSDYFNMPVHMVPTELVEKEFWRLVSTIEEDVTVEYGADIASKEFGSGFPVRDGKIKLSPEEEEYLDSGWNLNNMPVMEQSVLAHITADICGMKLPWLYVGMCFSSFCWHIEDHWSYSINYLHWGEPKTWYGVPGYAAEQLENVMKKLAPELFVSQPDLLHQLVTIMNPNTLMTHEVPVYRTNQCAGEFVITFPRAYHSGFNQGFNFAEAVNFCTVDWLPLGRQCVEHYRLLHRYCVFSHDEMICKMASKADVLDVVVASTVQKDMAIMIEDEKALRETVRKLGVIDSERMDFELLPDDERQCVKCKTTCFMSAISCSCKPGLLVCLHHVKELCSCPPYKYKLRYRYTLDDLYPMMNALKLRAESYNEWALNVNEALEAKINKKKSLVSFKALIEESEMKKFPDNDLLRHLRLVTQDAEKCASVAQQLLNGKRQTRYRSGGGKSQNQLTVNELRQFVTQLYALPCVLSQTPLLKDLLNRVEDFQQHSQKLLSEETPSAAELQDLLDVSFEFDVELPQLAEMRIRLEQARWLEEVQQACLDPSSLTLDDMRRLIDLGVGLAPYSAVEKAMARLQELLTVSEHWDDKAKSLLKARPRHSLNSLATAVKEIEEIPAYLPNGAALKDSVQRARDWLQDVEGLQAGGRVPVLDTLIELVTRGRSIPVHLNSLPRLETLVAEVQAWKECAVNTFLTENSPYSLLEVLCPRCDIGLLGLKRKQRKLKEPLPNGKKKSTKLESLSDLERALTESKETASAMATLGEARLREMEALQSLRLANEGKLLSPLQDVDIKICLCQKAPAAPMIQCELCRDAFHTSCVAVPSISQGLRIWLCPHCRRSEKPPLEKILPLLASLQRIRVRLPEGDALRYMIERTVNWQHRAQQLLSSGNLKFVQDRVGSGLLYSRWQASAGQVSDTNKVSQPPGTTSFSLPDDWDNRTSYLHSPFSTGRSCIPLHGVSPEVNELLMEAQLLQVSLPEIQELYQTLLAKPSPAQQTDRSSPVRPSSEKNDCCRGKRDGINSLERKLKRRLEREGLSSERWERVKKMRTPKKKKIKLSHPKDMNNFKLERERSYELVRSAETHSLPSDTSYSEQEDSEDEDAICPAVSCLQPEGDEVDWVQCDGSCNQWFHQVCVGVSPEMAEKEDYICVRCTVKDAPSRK
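KDM5BΔAP (200 nM final) in 50 mM HEPES pH 7.5, 0.01% Tween-20 was preincubated 10 min at RT with compound over a concentration range. Substrate mix (H3K4me3 12.5 µM, α-KG 25 µM, Fe²⁺, ascorbate, NAD⁺, FDH) was added, and NADH fluorescence change over 30 min gave dose-response curves.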
* marks the source's active call; other numbers are inactive results. This excerpt belongs to a sample that is enriched for hits. Potency means the concentration at half of the fitted maximal effect.

O=C(NCc1cccnc1)c1nc(-c2ccc(F)cc2)c2cnccn12 was read as KDM5B inhibitor 28µM*.
Screening c1ccc(-c2[nH]nc3ncc(-c4cn[nH]c4)nc23)cc1 returned KDM5B inhibitor 45µM*.
`Cc1noc2c(-c3cn[nH]c3)cc(-c3ccccc3)nc12` gave KDM5B inhibitor inactive.
For c1ccc(C2=Nn3c(nnc3-c3cnccn3)SC2)cc1 the results were KDM5B inhibitor inactive.
`COc1ccc(-c2csc(NCC(C)C)n2)cc1OC` gave KDM5B inhibitor inactive.
`CC(/C=N/NC(=O)C1CC1)c1ccccc1` (stereo not given) gave KDM5B inhibitor inactive.
`Cc1ccc(S(=O)(=O)NC(C)C(=O)OCc2coc(-c3cccs3)n2)cc1` (stereo not given) gave KDM5B inhibitor inactive.
Screening O=C(c1cccc(C(F)(F)F)c1)N1CCC(n2cnnc2C2CC2)CC1 returned KDM5B inhibitor inactive.
`CN(Cc1ccccc1)c1ncnc2c1CCN(C(=O)C1CCC1)CC2` gave KDM5B inhibitor inactive.
COc1ccc(C(=O)NCC2(COc3cccnc3)C[C@@H](O)[C@@H](O)C2)cc1 (stereo not given in full) was read as KDM5B inhibitor inactive.
`CC1=NN(C(=O)CSCc2ccccc2Cl)C(O)(C(F)(F)F)C1` (stereo not given) gave KDM5B inhibitor inactive.
For Cc1noc(-c2ccccc2OC2CCN(S(C)(=O)=O)C2)n1 (stereo not given) the results were KDM5B inhibitor 22µM*.
For CC(C)NC(=O)NC(=O)CN1CCCc2c(C(=O)NC(C)C)cccc21 the results were KDM5B inhibitor inactive.
`COc1ccc(CN2CCCC23Cc2ccccc2CNC3=O)c(O)c1` (stereo not given) gave KDM5B inhibitor inactive.
CCC[C@H]1CN(C(C)=O)C[C@@H]1NC(=O)c1ccc(N2CCCC2=O)cc1 was read as KDM5B inhibitor inactive.
CC(NC1CC1)c1ccc(Cl)cc1 (stereo not given) was read as KDM5B inhibitor inactive.
Cn1ccc2c(-c3cc(NCCO)nc(N)n3)ccnc21 was read as KDM5B inhibitor 28µM*.
Screening COc1ccc(-c2nn(-c3ccccc3C)cc2CN(C)Cc2cn(C)nc2C)cc1F returned KDM5B inhibitor inactive.
For O=C(NCCn1cc(SCC(=O)N2CCCCC2)c2ccccc21)c1cccc(C(F)(F)F)c1 the results were KDM5B inhibitor inactive.
Cc1cnc2c(S(=O)(=O)N3CCC(NS(=O)(=O)c4ccccc4)CC3)cccc2c1 was read as KDM5B inhibitor inactive.
For N#CC1=C(N)OC2=C(C(=O)CC(c3ccccc3)C2)C1Cc1ccccc1 (stereo not given) the results were KDM5B inhibitor inactive.
Cc1ccc(/C=C/C(=O)c2c(C)nc3ccccc3c2-c2ccccc2)cc1 was read as KDM5B inhibitor inactive.
For CC(C)NC(=O)c1nc(-c2ccc(F)cc2)c2ccccn12 the results were KDM5B inhibitor 35µM*.
Screening O=C(Nc1ccc(F)cc1)c1ccc2c(c1)OCCN(C1CCC1)C2 returned KDM5B inhibitor 32µM*.
For Cc1cc(C(=O)NCc2ccc(F)cc2)c2ccccc2n1 the results were KDM5B inhibitor inactive.
`Fc1cccc(OC2CCNC2)c1` (stereo not given) gave KDM5B inhibitor inactive.
Screening Cc1nn(C)c(C)c1S(=O)(=O)NC1CCc2nn(CC3CC3)c(=O)n2CC1 (stereo not given) returned KDM5B inhibitor inactive.
Screening CC(C)N[C@@H]1CC[C@@H]1NC(=O)c1cc2c(C(F)(F)F)nn(C)c2s1 returned KDM5B inhibitor inactive.
For O=C(CCc1ncc(-c2c(F)cccc2F)o1)NCCCN1CCOCC1 the results were KDM5B inhibitor inactive.
`Cc1ccccc1OCC(=O)OCC(=O)Nc1ccc(Cl)cn1` gave KDM5B inhibitor inactive.
`CC(c1ccc(S(C)(=O)=O)cc1)N(C)C(=O)CCc1ncc(-c2ccccc2Cl)o1` (stereo not given) gave KDM5B inhibitor inactive.
O=C(NCc1cccnc1)c1ccc2c(c1)N(Cc1ccccc1)C(=O)c1ccccc1S2=O (stereo not given) was read as KDM5B inhibitor inactive.
`CC(C)(C)c1ccc(NC(=O)CSc2nc3ccccc3o2)cc1` gave KDM5B inhibitor inactive.
Screening Cc1ccc(C(=O)N(C)C2CCCCC2)cc1I returned KDM5B inhibitor inactive.
`CN(C)c1cccc(-c2nccc3c(=O)cc(N(C)C4CCOCC4)oc23)c1` gave KDM5B inhibitor 28µM*.
Screening COc1ccc(-c2noc([C@@H]3CCCN3C(=O)Cc3ccc(F)cc3)n2)cc1OC returned KDM5B inhibitor 28µM*.
`CCc1ccc(C(=O)NCc2ccco2)o1` gave KDM5B inhibitor inactive.
`Cc1nnc(CN(C)c2ccc(-c3nc(-c4cccc(Cl)c4)no3)cn2)o1` gave KDM5B inhibitor 28µM*.

Source: PubChem BioAssay
